# This is a sample that favours compounds with a hit; in the whole collection about 4% have one here.
# TROY signal inh = blocks TROY-dependent signaling in reporter cells | AID 1347056 | inhibition, % at 10 µM | Q293 LMP1-TROYcd NF-kB luciferase reporter, 4 h | 360,000 tested, 0.98% active;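 active means compounds whose plate-normalised and pattern-corrected inhibition of the luciferase reporter signal at the single screening dose is 50% or more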
# Peg3 promoter = inhibitors of Peg3 promoter. 360,000 tested, 1.7% active. inhibition, % at 20 µM. AID 588405. HeLa PEG-Prom luciferase reporter, luminescence, overnight;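 active means inhibition of at least 50% at 20 µM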
# CF NFkB inh = blocks PAF-induced NF-kB reporter in cystic fibrosis cells. AID 588850. inhibition, % at 5 µM. KKLEB NF-kB-GFP reporter, GFP fluorescence overnight. 360,000 tested, 0.86% active;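 active means at least 50% inhibition at 5 µM, scaled per plate between neutral and stimulator controls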;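 further: PAF is a Pseudomonas aeruginosa culture filtrate used as stimulus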
# TWEAK-Fn14 inh = TWEAK-Fn14 signaling inhibition; TWEAK-stimulated Fn14 reporter cells, luciferase luminescence, 8 h; inhibition, % at 10 µM; 360,000 tested, 2% active; AID 1159606; in the data active means inhibition above about 50%
# KKLEB tox = counter-screen for CF NF-kB inhibitors: cytotoxicity | KKLEB CF airway cells viability, ATPlite luminescence, overnight; hits give low values; cells stimulated with P. aeruginosa culture filtrate | activity change (cytotoxicity), % at 5 µM | 360,000 tested, 0.36% active | AID 602141;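 active means corrected activity change at or below -50% at 5 µM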
# HIF-2a inh = inhibitors of HIF-2a | 786-0 RCC cells HIF-2a reporter, luciferase luminescence, overnight | inhibition, % at 18.8 µM | 360,000 tested, 0.72% active | AID 624352;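 active means inhibition of the luminescence signal of 40% or more relative to plate controls, in a single-dose primary screen at 18.75 µM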
# CF NFkB conf = confirmation of cystic fibrosis induced NF-kB inhibitors | shares compounds with CF NFkB inh | KKLEB CF airway cells, PAF-induced NF-kB-GFP fluorescence, overnight | inhibition, % at 5 µM | 1,300 tested, 64% active; in the data active means inhibition above about 40%;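 further: stimulus PAF is a Pseudomonas aeruginosa filtrate and not platelet activating factor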
# A number is an active result; – = inactive; · = not tested or not shown; ! = a repeat was not active.
SMILES,TROY signal inh,Peg3 promoter,CF NFkB inh,TWEAK-Fn14 inh,KKLEB tox,HIF-2a inh,CF NFkB conf
O=C1CN(C(=O)CN2CCOCC2)C(c2ccccc2)c2cc(Br)ccc2N1 (stereo not drawn),–,–,–,–,–,–,·
CC(=O)Oc1ccc(N(C(C)=O)S(=O)(=O)c2cccs2)c2ccccc12,–,–,55.9,–,–,–,67.1
C/C(=N\Nc1cc(N2CCOCC2)ncn1)c1cccc([N+](=O)[O-])c1,–,102,56,–,–,–,64
CCC(=O)c1ccc(OCC(=O)OCC(=O)c2cc(C)n(C)c2C)cc1,–,–,–,–,–,–,·
O=C(Nc1ccccc1)C1Cc2c(-c3cccc(F)c3)ccnc2O1 (stereo not drawn),–,–,–,–,–,–,·
CCc1nc2c(OCc3ccccc3)cccn2c1N(C)C(=O)c1ccc2c(c1)OCO2,–,–,–,–,–,–,·
COc1ccc(-n2ncc3c(N4CCN(Cc5ccccc5)CC4)ncnc32)cc1,60.7,102.8,65.9,81.2,–,–,73.8
N#Cc1c(-c2ccc(Cl)cc2)n(O)c2ccccc12,–,–,52.4,64.0,–,–,76.5
C=C(c1ccc2nc(NC(=O)OC)[nH]c2c1)c1cccs1,–,–,61.8,–,–,–,95.7
CC1CCN(c2ccc3c(c2)S(=O)(=O)c2cccc(C(=O)NC[C@@H]4CCCO4)c2C3=O)CC1,–,–,–,–,–,–,·
CN(C)CCCN(C(=O)CCSc1ccccc1)c1nc2cc3c(cc2s1)OCO3,–,91.1,55.9,–,–,–,49.4
Cc1ccc([C@@H]2CC=C(C(=O)O)[C@H](c3ccc(C(C)(C)C)cc3)N2S(=O)(=O)c2ccc(C)cc2)cc1,64.9,–,50.7,52.0,–,–,–
COc1ccc(-c2nc(NC(=O)c3ccc(OCC(=O)Nc4ccc(F)cc4)c(OC)c3)sc2C)cc1,–,–,54,–,–,–,72
COc1ccc(OC)c(-n2c(C)nc3cc(C(=O)O)ccc32)c1,–,–,–,–,–,–,·
O=C1/C(=C/c2cccnc2)CC/C1=C\c1cccnc1,–,–,–,–,–,–,·
COc1cc2c(cc1NC(=O)CN1CCN(S(=O)(=O)c3ccccc3F)CC1)oc1ccccc12,–,–,55.1,–,–,–,41.4
CC(=O)Oc1ccccc1C(=O)Oc1ccc(/C=N/n2cnnc2)cc1,–,–,72.9,–,–,–,63.8
C=C1C[C@@]23CCC4[C@@](C)(CCC[C@@]4(C)C(=O)OC)C2CC[C@]1(OC(C)=O)C3 (stereo partly drawn),–,–,50.7,–,–,–,–
Cn1cc([N+](=O)[O-])c(C(=O)Nc2sc3c(c2C#N)CCC3)n1,–,–,58,–,–,–,–
O=C(Nc1ccccc1)Nc1ncc([N+](=O)[O-])s1,–,–,57,81,–,–,87
CC(=O)c1c(O)cc2c3c1OC(C)(C)C1CCC(C)(CC31)O2 (stereo not drawn),–,–,74,79,–,–,66
CC1CCCCN1c1ncnc(N)c1[N+](=O)[O-] (stereo not drawn),–,–,73.8,61.0,–,–,64.2
COc1ccc(NS(=O)(=O)c2cccs2)cc1S(=O)(=O)N1CCOCC1,–,–,–,–,–,–,·
CS(=O)(=O)N(Cc1nnc(-c2cccs2)o1)c1ccc(Cl)cc1F,–,–,–,–,–,–,·
O=C1N(c2ccccc2C(F)(F)F)O[C@]1(c1ccccc1)C1CCCCC1,–,65.4,54.0,–,–,–,64.1
SMILES,TROY signal inh,Peg3 promoter,CF NFkB inh,TWEAK-Fn14 inh,KKLEB tox,HIF-2a inh,CF NFkB conf
CC(=O)c1ccc(NC2=C(N3CCOCC3)C(=O)c3ccccc3C2=O)cc1,–,–,–,–,–,–,·
CC(=O)c1ccc(NC(=O)Nc2ccc3c(c2)N(C)C(=O)CS3)cc1,–,–,71.8,72.4,–,–,53.1
CCCc1cc(C(=O)Nc2ccc(C(=O)c3ccccc3)cc2)n(C)n1,–,–,–,–,–,–,·
COc1ccc(/C=C/C(=O)NCc2ccc3c(c2)OCO3)cc1OC,–,–,–,–,–,–,·
COc1cc(/C=C/C(C)=O)cc(OC)c1OC,–,–,–,–,–,–,·
CCCSc1nnc(Sc2nnnn2-c2ccccc2)s1,–,68,56,82,–,–,–
CN(C)c1ccc(-c2nn3c(-c4ccccc4Cl)nnc3s2)cc1,–,–,54.1,–,–,–,68.5
COc1ccc(Nc2cccc3ccccc23)cc1,81.6,–,75.9,104.5,–,–,–
C=CCn1c(N)c(C(=O)NCC2CCCO2)sc1=S (stereo not drawn),–,–,–,–,–,–,·
Clc1cccc(Nc2nc(-c3ccncc3)nc3ccccc23)c1,–,82.5,64.2,–,–,–,–
COc1ccc(NC(=O)NNC(=O)COc2ccc3cc(Br)ccc3c2)c(OC)c1,–,–,52,–,–,–,–
COc1ccc(OC)c(S(=O)(=O)Nc2cccc3c(O)cccc23)c1,–,–,–,–,–,–,·
CCCCCCCCNS(=O)(=O)CCNCc1ccccc1,–,–,–,–,–,–,·
C=CC[C@]12CC=CC(=O)[C@@]1(O)O[C@H](c1ccc(OC)c(OC)c1)[C@H]2C,–,–,62,66,–,–,58
COC(=O)C(NC(=O)c1ccccc1)c1ccccc1 (stereo not drawn),–,–,–,–,–,–,·
Oc1ccc(C[C@H]2CN([C@@H](Cc3ccc(O)cc3)CN3CCC[C@@H]3CN3C(=S)NC[C@@H]3Cc3ccccc3)C(=S)N2CC2CCCCCC2)cc1,–,101,58,61,–,–,–
Cc1ccc(NS(=O)(=O)c2cc(Br)cnc2N)c(Cl)c1,–,–,–,–,–,–,·
COc1ccc(-c2oc3ccc(-c4ccc5c(c4)OCO5)cc3c2C#CC2(O)CCCCC2)cc1,–,–,60.6,–,–,–,52.9
c1ccc(CNc2ncnc3scc(-c4cccs4)c23)nc1,–,–,52.2,–,–,–,–
C=CCOc1ccc(/C=C/C(=O)OCC(=O)NCCC2=CCCCC2)cc1,–,–,–,–,–,–,·
CCCCCCNC(=O)O[C@H]1Cn2c(=O)ccc(=O)n2[C@@H]2CN(S(=O)(=O)c3ccc(C)cc3)C[C@]12O,–,103,62,89,–,–,–
COc1ccccc1-c1cc(NC=O)c2ncc(-c3ccc(F)cc3)n2c1,–,–,67,55,–,–,54
COc1cc2cc3c(N)c(C(=O)NCc4ccco4)sc3nc2cc1OC,–,–,–,–,–,–,·
O=C(OCC(=O)N1CCCc2ccccc21)c1cc(S(=O)(=O)N2CCOCC2)ccc1O,–,–,–,–,–,–,·
O=C(CCNC(=O)c1ccc(Br)cc1)NNC(=O)COc1ccccc1F,–,–,–,–,–,–,·
O=C(c1nn2c(C(F)(F)F)cc(-c3cccs3)nc2c1Br)N1CCCc2ccccc21,–,–,–,–,–,–,·

# Compound activity: PubChem, Sanford-Burnham Center for Chemical Genomics
